The panel holds about 83,000 compounds, 20% with a hit somewhere; the sample as a whole holds those more often.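 Testing used 96-well plates and a 48-hour single-concentration exposure. Example: -40 means 40% of the starting cells died.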 Unmarked numbers belong to inactive results. The source made the active and inactive calls. How the source made its calls: active means growth percent below 10; inactive means the rest.

This assay relates to HL-60(TB) leukemia. Description: NCI-60 one-dose screen, 48 h (100 = growth as untreated, 0 = no growth, -100 = all killed). As to conditions: 10 µM unless noted.
For the molecule `COc1ccc(-c2cnnc3c(-c4cccc(C(F)(F)F)c4)cnn23)cc1`, the growth is 60.2%. For the molecule `O=C(Nc1nc(C(=O)N2CCN(C(c3ccccc3)c3ccccc3)CC2)cs1)c1ccc(NC2CCCCC2)c([N+](=O)[O-])c1`, the growth is 98.5%. The result for `O=NN(C(=O)NC1CCC(C(=O)O)CC1)C1CCC(C(=O)O)CC1` (centres undefined) reads 112%. The figure for `CCc1ccc(/C(C#N)=C/C=C/c2ccccc2)cc1` is -1.39% (active); for `CC(/C=C/c1ccccc1)=N/NC(=O)c1ccncc1` it is 92.2%. The figure for `CN(C)CCNC(=O)c1cccn2c(=O)c3cc4ccccc4cc3nc12` is -38.5% (active). For `COc1cc(/C=C2\CN(C(=O)CCN3CCC(=NO)CC3)C/C(=C\c3cc(OC)c(OC)c(OC)c3)C2=O)cc(OC)c1OC`, the growth is -27.9% (active). For the molecule `CCCCS(=O)(=O)Oc1ccc(-c2nc(C)c(C(=O)OCC)s2)cc1C=O`, the growth is 37.7%. The figure for `CN(C)Cc1ccc(O)c(C(=O)O)c1` is 107%; for `Brc1ccc(-c2nc3ccccc3s2)cc1` it is 99.6%. Consider `O=C1Nc2ccccc2/C1=C/c1c[nH]c2ccccc12`, for which the growth was 102%.

With `C=C1C(=O)O[C@H]2[C@H]1CC/C(COC(=O)/C=C/c1cccnc1)=C\CC[C@@]1(C)O[C@@H]21`, the growth was -28% (active). The result for `CCOC(=O)NCCCC(=O)NCCc1ccccc1` reads 102%; that for `CCOC(=O)C1C(=O)OC2CCCCC21` (centres undefined), 98.5%; that for `Cc1c(O)cccc1O`, 110%. With `O=S1(=O)NCCN1CCNc1nccc(-c2c(-c3cccc(O)c3)nc3sccn23)n1`, the growth is 111%. The figure for `O=C(Nc1ccccc1Cl)c1cnc2ccc(C3CCNCC3)cn12` is 103%; for `COc1ccc(C2C=C(c3ccc(Cl)cc3)N=C3SC=CN32)c(Br)c1` (centres undefined) it is 92.9%. The figure for `COc1ccc(N2C(=O)/C(=C/C(Cl)=C/c3ccc([N+](=O)[O-])cc3)SC2=S)cc1` is -14% (active). The result for `C=CC(=O)Nc1cccc(Oc2nccc(Nc3nnc(-c4ccc(Br)cc4)s3)n2)c1` reads 121%.

Take `COc1cc2c(c(O)c1Cl)C(=O)c1c(O)cc(C[C@H](C)O)cc1[C@H]2[C@H]1c2cc(C[C@H](C)O)cc(O)c2C(=O)c2c1cc(OC)c(Cl)c2O`: the growth is 1.89% (active). The figure for `O=C1C=CC(=O)C2=C1CCCC2` is 28.7%; for `COC(=O)[C@]12CC[C@@H](C)[C@H](C)[C@@H]1C1=CC(=O)[C@@H]3[C@@]4(C)C[C@@H](O)[C@H](O)[C@@]5(C)COC(=C45)C[C@@]3(C)[C@]1(C)CC2` it is 41.9%. The figure for `CC(=O)Nc1ccc(S(=O)(=O)N2C(=O)CCC2C(=O)Nc2ccc(Br)cc2)cc1` (centres undefined) is 15.5%.

Source of the values: PubChem BioAssay (NCI).
